Reference: the supplement of paper PMC8728848
About 410 targets per protein were measured; listed, in parts, are those with the strongest signals and a random draw of the rest.

Assays:
Experiment in all cases: glycan array binding signal (z-score within array); higher = stronger binding
Details in all cases: glycan notation: IUPAC condensed, linker removed
[1] = target: Fuc(a1-2)Gal(b1-3)GalNAc(a1-3)[Fuc(a1-2)]Gal(b1-4)GlcNAc
Outline: (§1)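 Glycan array data were curated from 3228 arrays in the Consortium for Functional Glycomics database and kept only where the protein sequence was available. Glycan names were converted to IUPAC-condensed notation, and columns mapping to the same glycan were averaged. The binding signal is a within-array Z-score, averaged across arrays of the same protein sequence at different concentrations or buffers and across linkers. Negative Z-scores can be read as non-binding.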

[2] = target: Fuc(a1-2)Gal(b1-3)GlcNAc(b1-3)Gal(b1-4)Glc
Outline: as §1

[3] = target: Fuc(a1-2)Gal(b1-3)GlcNAc(b1-3)[Fuc(a1-3)[Gal(b1-4)]GlcNAc(b1-6)]Gal(b1-4)Glc
Outline: as §1

[4] = target: Fuc(a1-2)Gal(b1-4)[Fuc(a1-3)]GlcNAc(b1-3)Gal(b1-4)[Fuc(a1-3)]GlcNAc(b1-3)Gal(b1-4)[Fuc(a1-3)]GlcNAc
Outline: as §1

[5] = target: Fuc(a1-2)[Gal(a1-3)]Gal(b1-4)GlcNAc(b1-2)Man(a1-3)[Fuc(a1-2)[Gal(a1-3)]Gal(b1-4)GlcNAc(b1-2)Man(a1-6)]Man(b1-4)GlcNAc(b1-4)GlcNAc
Outline: as §1

[6] = target: Fuc(a1-2)[Gal(a1-3)]Gal(b1-4)[Fuc(a1-3)]GlcNAc
Outline: as §1

[7] = target: Fuc(a1-2)[GalNAc(a1-3)]Gal(b1-4)[Fuc(a1-3)]GlcNAc
Outline: as §1

[8] = target: Fuc(a1-3)[Gal(b1-4)]GlcNAc(b1-4)Gal(b1-4)[Fuc(a1-3)]GlcNAc
Outline: as §1

[9] = target: Fuc(a1-3)[Gal(b1-4)]GlcNAc(b1-6)[Gal(b1-3)GlcNAc(b1-3)]Gal(b1-4)Glc
Outline: as §1

[10] = target: Fuc(a1-3)[GalNAc(b1-4)]GlcNAc
Outline: as §1

Fuc(a1-4)GlcNAc = target: Fuc(a1-4)GlcNAc
Outline: as §1

Gal(b1-4)Glc6S = target: Gal(b1-4)Glc6S
Outline: as §1

[11] = target: Gal(b1-4)GlcNAc(b1-2)Man(a1-3)[Gal(b1-4)GlcNAc(b1-2)Man(a1-6)]Man(b1-4)GlcNAc(b1-4)GlcNAc
Outline: as §1

[12] = target: Gal(b1-4)GlcNAc(b1-2)Man(a1-6)Man(b1-4)GlcNAc(b1-4)GlcNAc
Outline: as §1

[13] = target: Gal(b1-4)GlcNAc(b1-3)[Gal(b1-4)GlcNAc(b1-6)]GalNAc
Outline: as §1

[14] = target: Gal(b1-4)GlcNAc(b1-6)GalNAc
Outline: as §1

[15] = target: Gal3S(b1-3)[Fuc(a1-4)]GlcNAc
Outline: as §1

[16] = target: GalNAc(b1-3)Gal(a1-4)Gal(b1-4)GlcNAc
Outline: as §1

Glc(b1-4)Glc = target: Glc(b1-4)Glc
Outline: as §1

[17] = target: GlcNAc(b1-3)Gal(b1-4)GlcNAc
Outline: as §1

[18] = target: GlcNAc(b1-3)[GlcNAc(b1-6)]GalNAc
Outline: as §1

[19] = target: GlcNAc(b1-4)Gal(b1-4)GlcNAc
Outline: as §1

[20] = target: GlcNAc(b1-4)[GlcNAc(b1-6)]GalNAc
Outline: as §1

Kdn(a2-6)Gal(b1-4)GlcNAc = target: Kdn(a2-6)Gal(b1-4)GlcNAc
Outline: as §1

[21] = target: Man(a1-2)Man(a1-2)Man(a1-3)Man
Outline: as §1

[22] = target: Man(a1-2)Man(a1-2)Man(a1-6)[Man(a1-3)]Man
Outline: as §1

Man(a1-2)Man(a1-3)Man = target: Man(a1-2)Man(a1-3)Man
Outline: as §1

[23] = target: Man(a1-2)Man(a1-3)[Man(a1-2)Man(a1-6)]Man
Outline: as §1

[24] = target: Man(a1-2)Man(a1-3)[Man(a1-2)Man(a1-6)]Man(a1-6)[Man(a1-2)Man(a1-2)Man(a1-3)]Man
Outline: as §1

[25] = target: Man(a1-2)Man(a1-6)[Man(a1-3)]Man(a1-6)[Man(a1-2)Man(a1-2)Man(a1-3)]Man
Outline: as §1

[26] = target: Man(a1-2)Man(a1-6)[Man(a1-3)]Man(a1-6)[Man(a1-2)Man(a1-2)Man(a1-3)]Man(b1-4)GlcNAc(b1-4)GlcNAc
Outline: as §1

Man(a1-6)Man = target: Man(a1-6)Man
Outline: as §1

Man(b1-4)GlcNAc = target: Man(b1-4)GlcNAc
Outline: as §1

Neu5Ac(a2-3)Gal = target: Neu5Ac(a2-3)Gal
Outline: as §1

[27] = target: Neu5Ac(a2-3)Gal(b1-3)GalNAc(b1-4)[Neu5Ac(a2-3)]Gal(b1-4)Glc
Outline: as §1

[28] = target: Neu5Ac(a2-3)Gal(b1-3)GlcNAc(b1-3)Gal(b1-4)GlcNAc
Outline: as §1

[29] = target: Neu5Ac(a2-3)Gal(b1-3)GlcNAc(b1-3)GalNAc
Outline: as §1

[30] = target: Neu5Ac(a2-3)Gal(b1-4)GlcNAc(b1-3)Gal(b1-4)[Fuc(a1-3)]GlcNAc
Outline: as §1

[31] = target: Neu5Ac(a2-3)Gal(b1-4)[Fuc(a1-3)]GlcNAc(b1-3)Gal(b1-4)[Fuc(a1-3)]GlcNAc(b1-3)Gal(b1-4)[Fuc(a1-3)]GlcNAc
Outline: as §1

Neu5Ac(a2-6)Gal = target: Neu5Ac(a2-6)Gal
Outline: as §1

[32] = target: Neu5Ac(a2-6)Gal(b1-4)GlcNAc(b1-3)GalNAc
Outline: as §1

Neu5Ac(a2-6)GalNAc = target: Neu5Ac(a2-6)GalNAc
Outline: as §1

[33] = target: Neu5Ac(a2-8)Neu5Ac(a2-3)Gal(b1-4)Glc
Outline: as §1

B1: CTLY 1 (Homo sapiens), Q6ZS10 (protein)
chain: AITCPEGWLPFEGKCYYFSPSTKSWDEARMFCQENYSHLVIINSFAEHNFVAKAHGSPRVYWLGLNDRAQEGDWRWLDGSPVTLSFWEPEEPNNIHDEDCATMNKGGTWNDLSCYKTTYWICERKGLNDIFEAQKIEWHE
[1]
  glycan array binding signal (z-score): -0.207
[2]
  glycan array binding signal (z-score): -0.241
[3]
  glycan array binding signal (z-score): -0.239
[4]
  glycan array binding signal (z-score): 4.81
[5]
  glycan array binding signal (z-score): -0.174
[6]
  glycan array binding signal (z-score): -0.207
[7]
  glycan array binding signal (z-score): 5.5
[8]
  glycan array binding signal (z-score): 0.526
[9]
  glycan array binding signal (z-score): -0.219
[10]
  glycan array binding signal (z-score): -0.188
Fuc(a1-4)GlcNAc
  glycan array binding signal (z-score): -0.24
Gal(b1-4)Glc6S
  glycan array binding signal (z-score): -0.248
[11]
  glycan array binding signal (z-score): -0.242
[12]
  glycan array binding signal (z-score): -0.226
[13]
  glycan array binding signal (z-score): -0.246
[14]
  glycan array binding signal (z-score): -0.23
[15]
  glycan array binding signal (z-score): 1.29
[16]
  glycan array binding signal (z-score): -0.243
Glc(b1-4)Glc
  glycan array binding signal (z-score): -0.243
[17]
  glycan array binding signal (z-score): -0.237
[18]
  glycan array binding signal (z-score): -0.066
[19]
  glycan array binding signal (z-score): -0.212
[20]
  glycan array binding signal (z-score): 0.086
Kdn(a2-6)Gal(b1-4)GlcNAc
  glycan array binding signal (z-score): -0.232
[21]
  glycan array binding signal (z-score): 6.07
[22]
  glycan array binding signal (z-score): 10.1
Man(a1-2)Man(a1-3)Man
  glycan array binding signal (z-score): 1.1
[23]
  glycan array binding signal (z-score): 4.5
[24]
  glycan array binding signal (z-score): 8.68
[25]
  glycan array binding signal (z-score): 4.81
[26]
  glycan array binding signal (z-score): 0.475
Man(a1-6)Man
  glycan array binding signal (z-score): -0.228
Man(b1-4)GlcNAc
  glycan array binding signal (z-score): -0.239
Neu5Ac(a2-3)Gal
  glycan array binding signal (z-score): -0.238
[27]
  glycan array binding signal (z-score): -0.231
[28]
  glycan array binding signal (z-score): -0.235
[29]
  glycan array binding signal (z-score): -0.237
[30]
  glycan array binding signal (z-score): -0.238
[31]
  glycan array binding signal (z-score): 1.04
Neu5Ac(a2-6)Gal
  glycan array binding signal (z-score): -0.253
[32]
  glycan array binding signal (z-score): -0.235
Neu5Ac(a2-6)GalNAc
  glycan array binding signal (z-score): -0.248
[33]
  glycan array binding signal (z-score): -0.252
